Compound activity: PubChem, National Center for Advancing Translational Sciences (NCATS)
VDR inhibitor = blocks the human vitamin D receptor; AID 504847; VDR-SRC2-3 peptide fluorescence polarization, 2 h; 0.93% of 400,000 active; Potency, µM, inactives show max response, negative = inhibition, hits mostly inhibitors; P11473; further: on the % scale 0 is the no-effect control and ±100 the full control effect
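Inhibition of the VDR/SRC2-3 peptide interaction is quantified by fluorescence polarization. Compounds (23 nl, pintool) incubate with the reagents for 2 hours at ambient room temperature.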
PLK1 PBD block = PLK1 (human) polo-box domain binding inhibition; Plk1 PBD binding of FITC phosphopeptide, fluorescence polarization; Potency, µM, for the others: max response, negative = inhibition, usual class: inhibitors; 2.8% of 360,000 active; AID 720504; further: series mostly up to about 57 µM; on the % scale 0 is the no-effect control and ±100 the full control effect; nearly all actives have a fitted effect of over 65% in size
JMJD2A Tudor inh = blocks the human JMJD2A Tudor domain. O75164. AlphaScreen JMJD2A-Tudor / H3K4me3 peptide binding. 4.4% of 390,000 active. Potency, µM (doses to about 114 µM), for the others: at the top dose activity change, negative = inhibition, usual class: inhibitors. AID 504339; further: on the % scale 0 is the no-effect control and ±100 the full control effect; nearly all actives have a fitted effect of over 50% in size
BAZ2B inh = BAZ2B (human) inhibition | AlphaScreen BAZ2B-H3K14Ac peptide displacement | Potency, µM (doses to about 114 µM), for the others: top-dose activity change, negative = inhibition, hits mostly inhibitors | AID 504333 | 4.4% of 360,000 active; further: on the % scale 0 is the no-effect control and ±100 the full control effect; nearly all actives have a fitted effect of over 60% in size
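Inhibition is scored as reduced AlphaScreen emission. The BAZ2B/b-H3(5-23)K14Ac complex (50 nM each) in PBS pH 7.4, 0.01% Tween-20 meets compound (up to 110 uM) for 30 min at RT before bead addition.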
HP1b binding inh = inhibitors of HP1-beta chromodomain binding to methylated histone tails. AlphaScreen HP1-beta / biotin-H3K9me3 peptide binding. 0.56% of 390,000 active. Potency, µM (doses to about 114 µM), for inactives: top-dose activity change, negative = inhibition, most hits filed as inhibitors. P83916; further: nearly all actives have a fitted effect of over 70% in size
Target sequence (P83916 whole entry, looked up): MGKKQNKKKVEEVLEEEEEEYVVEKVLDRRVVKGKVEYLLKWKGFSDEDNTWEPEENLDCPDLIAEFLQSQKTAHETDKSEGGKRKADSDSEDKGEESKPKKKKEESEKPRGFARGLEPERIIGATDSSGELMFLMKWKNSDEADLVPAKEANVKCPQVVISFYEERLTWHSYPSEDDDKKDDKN
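AlphaScreen: HP1-beta (50 nM) preformed 30 min with biotin-H3(1-18)K9me3 peptide (50 nM) in PBS pH 7.4, 0.01% Tween-20. Compound added for 30 min at RT, then streptavidin donor/nickel chelate acceptor beads (10 ug/mL) for 30 min.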
G9a inh = blocks human histone lysine methyltransferase G9a. Q96KQ7. G9a H3K9 monomethylation, AlphaScreen, 2 h. Potency, µM (highest dose often 102 µM), without a hit: top-dose activity, negative = inhibition, hits mostly inhibitors. 8.8% of 350,000 active; further: on the % scale 0 is the no-effect control and ±100 the full control effect; nearly all actives have a fitted effect of over 75% in size
Target sequence (Q96KQ7 913-1193 limits assumed): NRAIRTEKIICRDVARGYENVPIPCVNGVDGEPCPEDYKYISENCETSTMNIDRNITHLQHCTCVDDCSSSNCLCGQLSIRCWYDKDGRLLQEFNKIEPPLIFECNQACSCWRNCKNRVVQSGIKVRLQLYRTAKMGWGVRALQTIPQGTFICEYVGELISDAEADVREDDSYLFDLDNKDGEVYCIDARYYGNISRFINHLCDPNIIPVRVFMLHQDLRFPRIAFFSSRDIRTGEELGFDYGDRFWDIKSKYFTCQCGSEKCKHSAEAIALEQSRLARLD
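AlphaScreen read-out: biotin-H3K9 peptide (500 nM) methylation by 20 nM enzyme with 20 uM SAM, 2 h at room temperature after 15 min compound preincubation; anti-monomethyl H3K9 antibody plus donor/acceptor beads, 10 min dark.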
* marks the source's active call; other numbers are inactive results; ? = inconclusive; . = not tested or not shown; ! = a repeat was not active; [ ] = dose if it differs, or a comment. Most compounds without a hit are left out; they make up all but 11% or so of the library. The call rests on the fitted dose curve; in most records, active means well fitted curve in the direction sought with a large enough effect; inconclusive means small, poorly fitted or top-dose-only effect, or another doubt; inactive means no such curve, though single readings can be large; an effect the other way counts as inactive or inconclusive. Potency means the concentration at half of the fitted maximal effect.

SMILES	VDR inhibitor	PLK1 PBD block	JMJD2A Tudor inh	BAZ2B inh	HP1b binding inh	G9a inh
O=C(OCC1CCC=CO1)C1CCC=CO1 (configuration not stated)	-2%	-3%	-5%	.	18%	.
CCc1cccc(C)c1Nc1nn2c(=O)c3ccccc3nc2s1	-9%	.	-20%	0%	?	7.1µM*
CCN1CCN(Cc2ccc(NC(=O)c3ccc(C)c(/C=C/c4cnc(Nc5cc(N6CCNCC6)nc(C)n5)cn4)c3)cc2C(F)(F)F)CC1	25%	59%	79µM*	?	?	28µM*
C=CCn1c(Cc2cccs2)nnc1SCC(=O)Nc1ccc(OC)c(OC)c1	-13%	2%	-11%	12%	29%	23%[12.7 µM]
O=C1NN(c2cccc(Br)c2)C(=O)/C1=C\c1ccc(N2CCOCC2)cc1	-11%	?	?	?	5%	79µM*
COc1ccc2ccccc2c1/C=N/N1C(=O)CSC1=S	11%	-22%	?	.	-18%	?
O=c1[nH]c2ccccc2nc1CCc1ccccc1	7%	27µM*	-9%	-1%	-15%	1%
CC(C)N(Cc1cc2ccccc2[nH]c1=O)C(=O)c1ccco1	12%	-4%	-9%	-9%	20%	50µM*
COc1ccc(Cn2nnnc2C(c2ccccn2)N2CCN(c3cc(Cl)ccc3C)CC2)cc1 (configuration not stated)	-5%	-4%	?	?	6%	22µM*
COc1ccc2nc(C)cc(SCC(=O)NNC(=O)COc3ccccc3)c2c1	-2%	-10%	-8%	3%	19%	4%[0.0925 µM]
S=c1[nH]ccn1-c1cccc(Cl)c1Cl	-8%	-12%	16µM*	-7%	45%	5.6µM*
CCOC(=O)c1nnn(-c2nonc2N)c1-c1ccc(F)cc1	-17%	2%	-3%	-2%	35%	-8%
COc1cccc(N=c2oc3ccccc3cc2-c2nc3ccccc3[nH]2)c1	4%	-15%	32µM*	-33%	7%	-4%[12.7 µM]
Cc1c(C(=O)N2CCCCC2)c(S(=O)(=O)NCc2ccc(Cl)cc2)c(C)n1C	?	24µM*	-36%	?	-8%	1%
CCCn1c2ccccc2c2cnn(CC(=O)N3CCN(c4ccccc4)CC3)c(=O)c21	4%	.	-22%	-13%	7%	-28%[59 µM]
O=C(CN1CCN(c2ccc(O)cc2)CC1)NC(=O)NCc1ccco1	16%	-9%	-13%[57.1 µM]	-36%	?	7.9µM*
Cc1cc(/C=C(/C#N)c2nc3ccccc3[nH]2)c(C)n1-c1ccccc1C(=O)O	-2%	-8%	-35%	50µM*	-15%	32µM*
Cc1cccc(C(=O)Nc2nnc(S(=O)(=O)N(C)Cc3ccco3)s2)c1	89µM*!	?	-13%	-16%	39%	-16%
COc1cc2c3c(c1)-c1c(sn(-c4cc(OC)ccc4OC)c1=S)C(C)(C)N3C(=O)C2=O	1%	-1%	4%	7.1µM*	19%	?
O=C(CSc1ncc(C(F)(F)F)cc1Cl)N1CCN(S(=O)(=O)c2ccc3ccccc3c2)CC1	?	24µM*	?	-3%	-8%	11%[59 µM]
O=C(O)c1nnn(-c2cccc(C(F)(F)F)c2)c1-c1ccccc1	-17%	-2%	-23%	2%	31%	.
O=C(Nc1nc(-c2ccccc2Cl)cs1)c1cccnc1	18%	1%	-15%	-1%	20%	23%[59 µM]
CCCn1c(=N)c(C(=O)NC2CCCCC2)cc2c(=O)n3cc(C)ccc3nc21	-15%	.	-1%	0%	23%	-32%[59 µM]
C[C@H]1COC(=O)O1	3%	.	.	.	.	.
CC1CCN(CCCN2C(=O)C3C(C(=O)Nc4ccc(Cl)cc4)C4C=CC3(O4)C2C(=O)NC2CCCCC2)CC1 (configuration not stated)	3%	-10%	-15%	-3%	-11%	40µM*
SMILES	VDR inhibitor	PLK1 PBD block	JMJD2A Tudor inh	BAZ2B inh	HP1b binding inh	G9a inh
CN(Cc1ccccc1)C(=O)C1CCN(S(=O)(=O)c2ccc3c(c2)oc(=O)n3C)CC1	-2%	.	-12%	-13%	37%	-18%[59 µM]
CCOC(=O)C1=C(CN(C)Cc2ccccc2)NC(=O)NC1c1ccc(OC(C)C)cc1 (configuration not stated)	-22%	.	?	.	-7%	-31%[59 µM]
CCCCCCCC1=CC2=C(Cl)C(=O)C(C)(OC(C)=O)C(=O)C2=CN1C (configuration not stated)	71µM*	.	.	.	.	.
CC1=N/C(=C\c2ccccc2Cl)C(=O)O1	-4%	3%	-5%	.	18%	.
Cc1cccc(NC(=O)c2sc(-n3nc(C)c(CCC(C)C)c3C)nc2C)c1C	16%	.	12%	-3%	56%	-2%[59 µM]
O=[N+]([O-])c1ccc(/C=C/C2=NN(c3ccccc3)C(c3ccco3)C2)o1 (configuration not stated)	3%	4%	3.2µM*	32µM*	?	32µM*
CN(C)c1ccc(NC(=O)c2ccc3nc[nH]c3c2)cc1	5%	-8%	-34%	45µM*	15%	?
O=C(NCCNC(=O)c1cc(Cl)ccc1Cl)c1ccco1	20%	0%	2%	-1%	18%	0%
COC(=O)c1cc2c(ccn2-c2ccc(F)cc2)n1CC(C)C	-7%	0%	?	?	-20%	45µM*
CC(C)(C)OC(=O)NS(=O)(=O)Nc1ccccc1Br	21%	.	35µM*	.	-5%	.
COc1cc(CCc2ccccc2)c(C(=O)O)c(O)c1CC=C(C)C	-10%	27µM*	-20%	.	25%	.
Cc1cc(OC(C)C(=O)NCCCN2CCOCC2)c2c(C)c(C)c(=O)oc2c1 (configuration not stated)	-1%	-10%	-16%	1%	.	15%
Nc1ncnc2c1ncn2[C@@H]1O[C@H](C(=O)N2CCN(Cc3ccccn3)CC2)[C@@H](O)[C@H]1O	.	-2%	.	.	.	.
C[C@@H]1CN([C@H](C)CO)C(=O)CCCn2nncc2CO[C@H]1CN(C)C(=O)c1ccncc1	.	-3%	.	.	.	.
COc1ccc([N+](=O)[O-])cc1NC(=O)CC1SC(=Nc2cccc(C)c2C)N(/N=C/c2cccc(OC)c2OC)C1=O (configuration not stated)	20%	-15%	-29%	-22%	-14%	35µM*
Nc1ccccc1SSc1ccccc1N	10µM*	0.6µM*	32µM*	45µM*	?	1.6µM*
Cc1cc(C)c(S(=O)(=O)Nc2ccc(N3CCOCC3)cc2)c(C)c1	1%	4%	-35%	?	-12%	?
